Among all 31,000 sequences or so, about 1,400 (4.5%) were called active. Only a selection was taken, and actives are over-represented in it overall. A number with no mark means an inactive call.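 The calls were made as follows: active = median seed-adjusted z-score above 1 or below -1; inactive = the rest.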

This test can be described thus: Novel Modifiers of Survival Motor Neuron (SMN) Protein: Gene Identification via Genome-wide siRNA Screen.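 Also: luminescence tracks full-length SMN protein made from the SMN2 reporter.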 As to conditions: HEK293T SMN2-luciferase reporter, siRNA knockdown, 72 h; actives lie on both sides. Summed up: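 siRNA screen, 10418 genes ×3 siRNAs; 1 pmol/well, lipid reverse transfection into HEK293T SMN2-luc reporter line. 72 h, 37 °C, 5% CO2; ONE-Glo readout. Data: neg-ctrl normalized, log10, MAD; hit = MAD >1.0 or < -1.0.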
(A reporter such as luciferase makes a cellular process visible.)
UCACUUUCCCUGUAAAUAUTT against CD84: the median seed-adjusted z-score was 0.629. For the sequence AGACGUACCGAGAGGAGUATT against PLA2G2F, the median seed-adjusted z-score is 0.508. The same measure for GGGAUGAUUCAGACAAACATT against ZC3HAV1: 0.522; for GCAGAGAAAAUAUAACUGATT against NPHP1: -0.0667; for CGACCCAGACAAUAGACUATT against CCNT1: -0.72. The same measure for GAAUUGCUCCUAAUGUCAATT against MYB: 0.307; for GAAUGGAAGAUUUCACCUUTT against SNAPC3: -1.72 (active). The same measure for GGAUCCCUAUGUUCGGAAATT against AP2B1: -0.214; for GCUUUAACGUGUCUGUGCATT against SLC25A5: -0.0501.

For the sequence GUCUUCAUGUAUGUCUUUUTT against GJB1, the median seed-adjusted z-score is 0.152. The same measure for GCAUUACCGCGAUGAAUUATT against DNAI1: -0.783; for GGAGCACAGAGGCUCAGAATT against TNFRSF13B: 0.152. The same measure for GCCGAUACCUUCACUCGAATT against TAP1: -0.506; for CUAUGUCAGUGGUCCUGAATT against RETSAT: -1.7 (active).

For the sequence CGACUUCAUUGUAAAGAAATT against LIPF, the median seed-adjusted z-score is 0.54. Take GCUCAGCUCUGGUACUUUATT against GTF2H4: the median seed-adjusted z-score is -0.261.

For the sequence GGAUAUCAACUUAUUAGAUTT against XPO1, the median seed-adjusted z-score is 1.12 (active). The same measure for GGAGAUAUUUUUGACGGAATT against ZFHX3: 0.045. The result for AUAUAACACUUCUACUCUUTT against CMA1 reads -0.0475; that for AGGCCGCUGUGGACAUCAATT against CASKIN1, 0.555; that for GUUCUUGUCUAAGACAUGATT against ZNF799, -1.02 (active). As to CCAAUGCUGUGACUUUCGATT against KIFC3, the median seed-adjusted z-score was 0.54. In the case of GGAUCGUAAAAAUAGCAAATT against DGKA, the median seed-adjusted z-score was -1.36 (active). The same measure for GCAACCACCAAGAGUUUGATT against KCNS1: -0.167.

Consider GACCUGAAUUGUAUCAUCATT against MAPK3, for which the median seed-adjusted z-score is -0.573. Take GACCAAAAUUUGGAUACAATT against CTSL2: the median seed-adjusted z-score was -1.04 (active). The same measure for AGUUCUACAUGCCGGAUGATT against GGTLC1: -0.298; for CAAGCUCUUUGGUCAAGAATT against SNX4: -0.144; for AGACGGUGACUUACAAAAATT against ARF6: -0.805.

On to AGAUCAUGACUUGUGCUGATT against SEZ6L2, for which the median seed-adjusted z-score is -0.331.

For the sequence GAUCCGUUGGUGCAUGAAATT against ABHD2, the median seed-adjusted z-score is -1.21 (active).

Consider GAGUCUAUCUUGAUAAUCUTT against PPWD1, for which the median seed-adjusted z-score was -0.341. The result for GGAUACCCAAUGCAAAUUATT against MMP16 reads 0.144; that for AAAACUUACGAACAACAAATT against TBR1, -0.388; that for GGAUGGAACUUUACCCUCATT against MKL2, -0.863.

Turning to CGGCUAGAAGAGGAACAGATT against LSG1, the median seed-adjusted z-score is 1.31 (active). For the sequence UAAUAAUUCUCACUCCUAATT against FZD5, the median seed-adjusted z-score was -0.129.

CAAUCCUGACUCAAACUAATT against RAG2: the median seed-adjusted z-score is 0.138. The same measure for UCCACUGACUCGUAAAGUUTT against PROK2: -0.00826; for GGCAAAUGGUUGAGACUGATT against YWHAE: 1.38 (active); for CUCAGAGUGCAGAACCACATT against TRIM15: 0.292. Consider GCCGCCAAGUAAAGCCUUATT against HSPB1, for which the median seed-adjusted z-score is 0.693.

Turning to CCAGGCAAAUAGUGAAGAATT against VAX1, the median seed-adjusted z-score was 0.937. The result for GAAGAGAACUUCUGCCGUATT against MST1 reads -1.47 (active); that for GGGUGUCUAAAGGUACAUATT against FSD2, 0.359. The result for CGGUGCUCCCUGUCAUAAATT against CCR2 reads -0.00107. With GGCUGUACAUCGAUAGCUATT against PGM1, the median seed-adjusted z-score is 0.136. The result for CAUUCGCUCUCAUACUGGATT against CTCF reads -0.0821; that for AACUUGUCGCUGCCCAAUATT against ABCA2, -1.18 (active); that for GGUUAUAUACCACCUUAUATT against QRSL1, -0.539. The result for GGACAUCGAAAAGUUAGUATT against MX2 reads -0.0346; that for GGGUUUUAGUAACCUUAGATT against SUCNR1, 0; that for CUGUCCAUAGUGUCAUUAATT against GALNT1, -0.164. The result for GGACAAGAUUGGUGGGUUATT against PEX1 reads 0.227; that for CAACCUACAUGUUUGCUGATT against SCARF1, -0.324. Regarding UGAUGACACCAACCACGAATT against CNP, the median seed-adjusted z-score is -0.116.

Regarding AGGUCAGGGUUACAGCUUUTT against MPP2, the median seed-adjusted z-score was 0.0496. The same measure for GCAGAUACAUUGAUCGCAUTT against PRPF8: -1.54 (active); for GGGCCUUUCUUGGACUGAUTT against PHF7: 0.425; for CCCUGGUAGUUCCACACCATT against CRHBP: -0.0443. The result for CGUCUUCCUUGUGCGCCUATT against COL20A1 reads -0.0033.

GCAAGAUCUUAUCCACAGATT against CIP29: the median seed-adjusted z-score was -1.18 (active). The result for AAUCAGAUUCUCAACCUAATT against KRT10 reads 0.493; that for UGACAGUGACGGAUGCUAATT against OPLAH, -0.233. The result for GGAUGUGGUUUAUUAUACATT against SLC16A9 reads 0.125; that for GGAAGUACAUGAACGCAGUTT against EFTUD1, -1.39 (active). The result for CCGUCACAGUAGAGACUAUTT against LRRC4C reads -0.122; that for GGAUUAAAGUGUGAAGACUTT against PRKCD, -0.236. For GGUAAUGCUUUAUUCCAAATT against ZNF677, the median seed-adjusted z-score is -0.441. The result for CAUUGGUUUUGAUGAGUAUTT against SNRPE reads -2.77 (active); that for AUAUCAGGCUGGUUUACAATT against PLA2G15, 0; that for CGGCCUAACUUUCAAGACATT against SDK2, 0.908. The result for GGUUCACGGUUCAAAAUCATT against SLC25A24 reads -0.0384. As to GGAUAUAGCUGGUGACCCATT against PCDH7, the median seed-adjusted z-score was 0.192. Regarding GUUAGGUAGUAGAAACAAATT against TCFL5, the median seed-adjusted z-score was 1.52 (active).

Take GCCGCAUCGUAGCUCGUAATT against RRAD: the median seed-adjusted z-score is -0.267. The same measure for CGCCGACUGUCAUGCUUCATT against FCN1: 0.346; for CACCAACUAAUGUUACAAUTT against IFNGR1: -0.279; for GCUGGGCCGAGUACCUUAATT against PDX1: 0. The same measure for CACAAGCAAGUUCAAAUAATT against FCRL4: -0.39; for CCAUGCUGUCUAUAGCCUATT against TRPC5: -1.14 (active). The result for GGCGAGAUCUUUAUACGCATT against ZNF224 reads 0.0073; that for GGAUGAGAAAGUCGUGAAATT against TSHZ2, -0.361. With AGCUCACAAGGAUCCCAAUTT against THPO, the median seed-adjusted z-score is -0.0366. The same measure for CCACCUACAGAGUGUCCUATT against EMID2: 0.0465. In the case of CGUCAACGAUCGGAAGAAATT against TTLL9, the median seed-adjusted z-score was 0.0534. The result for GAAGAACUCGAAUAUGUCATT against ASNSD1 reads 0.437; that for GGCACAAUUUCAACUCCAUTT against GPR35, -1.46 (active).

As to CACGGUAUAUGUUAGAGUATT against DSG3, the median seed-adjusted z-score is 0. The same measure for CAAGAUAUAUAUACGCCUATT against NPY1R: 0.76; for CGGUUGAAGUGUAGGGAGATT against TCEA1: 0; for GGGCGGUCAUGGUUUUGAATT against CHST13: -0.447.

On to CAACGUAUCAGAUUGAGAATT against ZNF281, for which the median seed-adjusted z-score is 1.19 (active). As for CAACUGAUGAGUAUCUAGATT against MRCL3, the median seed-adjusted z-score was -0.00909.

GCACGAAGCUUUCCCUGGATT against KRT78: the median seed-adjusted z-score is 0.306. The same measure for CAGCAGACGUAAAAAUUCATT against MSX2: -0.406.

Regarding GGAUCAUGCUAAAAGGAGATT against SNRPE, the median seed-adjusted z-score is -2.77 (active).

Take GAGCACGACUGAAAAUGUATT against PTS: the median seed-adjusted z-score was -0.103. Consider CAGAAUCGCUUCUACAAGATT against SPAG6, for which the median seed-adjusted z-score was -0.439.

Regarding GUAGAUAUGUGGAAACGGATT against FAM48A, the median seed-adjusted z-score is -0.506. The result for GGACGUACAGUGGUGGUAATT against ABCA3 reads -0.363; that for AGAAGAUCAUAGGCAGCAATT against KLK8, 0.736. The same measure for CAGAGAACCUUCAAGUUAATT against ZNF239: -0.191; for CUGUUGCACUUCACAUUUUTT against TRIP13: 1 (active). The result for GCAACAUGCAGAUAGGUUATT against PHF14 reads 0.354; that for GAGUAUCCAUCGGUAUCUATT against ZBTB11, -0.105.

For CGAUCCUAUUCGAUGAGAATT against GRM5, the median seed-adjusted z-score was -0.227.

Turning to CGAGGACGAUGACUGCUUATT against LRP8, the median seed-adjusted z-score was -0.547. The same measure for GCUAAUCCAUUUGAUGACATT against PYGO1: -1.23 (active).

(Values after PubChem BioAssay AID1347426 (Functional Genomics Laboratory (NCATS/FGL), 2020).)
